Source: PubChem BioAssay (National Center for Advancing Translational Sciences (NCATS))
DRD3 antagonist: D3 dopamine receptor (human) antagonism; max response, negative = inhibition, %; 360,000 tested, 2.5% active; P35462; AID 652054; D3R cells, DiscoveRx beta-arrestin luminescence, antagonist mode; active compounds read low; in the data active = max response below about -50%; inconclusive = no clear call, values can overlap the other calls; also: % is scaled to controls: 0 for no effect and ±100 for the full control effect
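Cells plated overnight at 1500 cells/well, then exposed to library compounds with dopamine controls for 90 minutes at 37 degrees C. DiscoveRx reagent added for 30–60 minutes at room temperature; luminescence read, quantitative HTS format.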
D1 potentiator: potentiators of human D1 dopamine receptor. P21728. HEK293 TREx D1 cells, calcium flux, dopamine EC20 potentiation. potentiation, % at 10 µM. 360,000 tested, 0.036% active. AID 504651; in the data active = potentiation above about 30%; also: 0% is about no effect
Target sequence (P21728 whole entry, looked up): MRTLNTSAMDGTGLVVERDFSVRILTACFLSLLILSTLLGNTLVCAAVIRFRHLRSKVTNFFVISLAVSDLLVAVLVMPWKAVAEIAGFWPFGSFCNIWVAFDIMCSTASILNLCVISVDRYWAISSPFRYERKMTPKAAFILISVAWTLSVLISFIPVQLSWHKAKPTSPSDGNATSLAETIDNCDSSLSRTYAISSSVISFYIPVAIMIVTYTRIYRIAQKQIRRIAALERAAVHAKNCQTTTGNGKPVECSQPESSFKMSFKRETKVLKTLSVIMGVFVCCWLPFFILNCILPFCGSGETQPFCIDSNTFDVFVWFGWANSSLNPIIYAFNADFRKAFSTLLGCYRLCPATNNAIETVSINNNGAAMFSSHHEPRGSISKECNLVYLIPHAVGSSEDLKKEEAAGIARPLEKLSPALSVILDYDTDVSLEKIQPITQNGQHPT
D1 agonist: agonists of human D1 dopamine receptor; P21728; HEK293 T-REx D1 cells, calcium flux, agonist mode; activation, % at 2 µM; 360,000 tested, 1% active; AID 504660; in the data active = activation above about 30%; also: 0% is about no effect
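Inducible HEK293 T-REx D1 cells, force-coupled to calcium signalling, were plated at 4000 cells/well with tetracycline and held overnight at 30 C. After no-wash calcium dye loading, compound-evoked calcium rise over 180 s flagged agonists.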
D3 ag: activates the human D3 dopamine receptor | D3R DiscoveRx beta-arrestin cells, luminescence, 90 min | P35462 | 410,000 tested, 0.58% active | max activation, %; in the data active = max activation above about 30%; also: 0% is about no effect
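Cells at 1500/well, incubated overnight, then treated with pinned compounds (dopamine as control) for 90 min at 37 degrees C. DiscoveRx reagent added for 30 - 60 minutes at room temperature; luminescence read.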
D1 antagonist: blocks dopamine activation of the human D1 receptor | P21728 | HEK293 TREx D1 cells, calcium flux, dopamine EC80; active compounds read low | activity change, negative = inhibition, % at 10 µM | 360,000 tested, 3.2% active | AID 504652; in the data active = activity change below about -30%; also: % is scaled to controls: 0 for no effect and ±100 for the full control effect
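After overnight tetracycline induction at 30 C, force-coupled D1 HEK293 cells took up a no-wash calcium dye at room temperature. Compounds were added and monitored 180 s, and the response to EC80 dopamine was then recorded.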
* = called active by the depositor; ? = inconclusive; . = not tested or not shown; ! = a repeat was not active. In the library only some 6.1% were active in any assay of this set; here they are far more common.

SMILES | DRD3 antagonist | D1 potentiator | D1 agonist | D3 ag | D1 antagonist
Cc1ccc(NC(=O)C2CCN(S(=O)(=O)c3ccc4c(c3)NC(=O)C(C)S4)CC2)c(C)c1 (centres undefined) | 5 | 1 | 8 | 4 | -40*
CC(C)C[C@H]1C(=O)N2CCC[C@H]2[C@]2(O)O[C@](NC(=O)[C@@H]3C=C4c5cccc6[nH]c(Br)c(c56)CC4N(C)C3)(C(C)C)C(=O)N12 (some centres undefined) | -10 | -4 | 10 | 12 | -42*
CC(=O)c1cccc(NC(=O)NCCc2c[nH]c3ccccc23)c1 | -12 | 13 | 5 | -5 | -12
N#Cc1cc2ccccc2nc1SCC(=O)Nc1ccccc1N1CCOCC1 | -18 | -3 | 62* | 3 | -10
COc1ccc(CN(C)CC(O)COc2ccc(-c3ccccc3)cc2)cc1OC (centres undefined) | ? | -6 | 43* | -5 | -6
O=C1CC(c2ccco2)Cc2nc(NCC3CCCO3)ncc21 (centres undefined) | -29 | -3 | 0 | 12 | -32*
O=C(NCc1cccnc1)c1nc(-c2ccc(C(F)(F)F)cc2)no1 | -59* | -6 | 14 | -4 | -40*
Cc1ccc(Cl)cc1N1CCN(c2ncnc3onc(C)c23)CC1 | . | 0 | 7 | -5 | -9
CCOC(=O)c1c(C)[nH]c(C)c1C(=O)COC(=O)c1cc(OC)c(OC)cc1OC | 10 | -8 | 3 | 10 | -32*
CCOC(=O)c1cc(C#N)c(SC)nc1-c1ccccc1 | -6 | -3 | 9 | 0 | -44*
COc1cccc(CNC(=O)Cn2ncc3c4ccccc4n(Cc4ccccc4)c3c2=O)c1 | . | 3 | 10 | -7 | 2
Cc1cc(NC(=O)CCN2CCN(C/C=C/c3ccccc3)CC2)ccc1Br | -17 | -18 | 18 | -5 | -18
COc1ccc(C(=O)CN2CCN(S(=O)(=O)c3ccc(F)cc3)CC2)cc1 | . | -4 | 3 | -14 | -30*
CN(C)CCOC(c1ccccc1)c1ccccc1 (tested in a mixture with another compound) | -67* | -5 | 5 | -77 | -30
O=C(N/N=C/c1cccnc1)c1sc2ccccc2c1Cl | 1 | -3 | 0 | -5 | -24
CC1CCN(C(=O)c2ccc3c(c2)N(Cc2ccccc2)C(=O)c2ccccc2S3(=O)=O)CC1 | . | -3 | 7 | -9 | -5
COc1ccc(C(=O)NC(C)CCc2ccccc2)cc1 (centres undefined) | -11 | -1 | 0 | -6 | -2
Cc1cccc(N2CCN(C(=O)C3CCCN(S(=O)(=O)c4ccc5c(c4)oc(=O)n5C)C3)CC2)c1C (centres undefined) | . | -2 | 4 | 18 | -31*
CN(CC(=O)NC(=O)NC1CCCCC1)CC(=O)Nc1ccc(Cl)cc1 | 0 | -4 | 2 | 4 | -28
Cc1ccc(Oc2ccccc2NC(=O)CSCC(=O)Nc2cc(C)on2)cc1 | 26 | 0 | 24 | 5 | 0
Nc1nonc1-n1nnc(C(=O)N/N=C/c2cccc(Cl)c2)c1CSc1ccccc1 | 12 | -7 | 4 | 39* | 0
O=C(COC(=O)c1cccc(S(=O)(=O)N2CCc3ccccc3C2)c1)NCc1ccco1 | -26 | -1 | 5 | -13 | 10
CC(C(=O)Nc1ccc(S(=O)(=O)N2CCCC2)cc1)N(C)CC(=O)Nc1cccc(F)c1 (centres undefined) | -10 | . | . | 5 | .
CC1Cc2cc(S(=O)(=O)N3CCCCC3)ccc2N1C(=O)C1CCC1 (centres undefined) | 1 | -1 | 5 | -2 | -28
CC1CN(C)C(C)C/C1=N\Oc1ccc([N+](=O)[O-])cc1 (centres undefined) | -24 | -7 | 4 | -2 | -31*
SMILES | DRD3 antagonist | D1 potentiator | D1 agonist | D3 ag | D1 antagonist
COc1ccc(-c2csc(NC(C)=O)n2)cc1OC | 9 | 1 | 0 | 1 | 7
O=[N+]([O-])c1cccc(NC(=S)NCCc2ccccc2)c1 | -71* | -5 | 43* | -25 | -2
CS(=O)(=O)c1ccc(Cl)c(C(=O)OCC(=O)NC2CCCCCCC2)c1 | 1 | 1 | 0 | 7 | -11
COc1ccc(CNC(=S)Nc2ccc(-c3ccccc3)cc2)cc1 | -7 | -7 | 13 | 2 | -27
Cn1c(C(=O)NCCCN2CCN(c3ccccc3F)CC2)cc2c(=O)n(C)c3ccccc3c21 | -73* | . | -1 | -1 | -4
CCOc1cc(CNC(=O)Cn2c(=O)c3cccn3c3ccc(F)cc32)cc(OCC)c1OCC | . | -2 | 11 | -13 | -20
Cc1cc(C)n(-c2nc3ccccc3nc2Nc2ccc(Cl)c(C(=O)OC(C)C)c2)n1 | . | -4 | 2 | 7 | 8
CCn1c(C(=O)O)c(CC(=O)NC2CCCCCC2)c2ccccc21 | -89* | 3 | -2 | 7 | -4
COC(=O)C1CCN(C(=O)C2CC(=O)N(c3ccc(C)c(Cl)c3)C2)CC1 (centres undefined) | 3 | . | . | 5 | .
CC1CCN(CCC(=O)N2CCCc3c2c(=O)oc2ccc(O)cc32)CC1 | -63* | -6 | 4 | -8 | 12
S=c1[nH]nc(-c2ccccc2)n1/N=C/C=C/c1ccco1 | -24 | -3 | -1 | -14 | -7
O=C(Nc1cccc(F)c1)C1CCN(S(=O)(=O)c2ccc3[nH]c4c(c3c2)CCCCC4)CC1 | . | -1 | 1 | 1 | -32*
COc1ccc(OC)c(CN2CCN(C(=O)c3cccc(S(=O)(=O)Nc4ccc(C)cc4)c3)CC2)c1 | 4 | 2 | 1 | -15 | 7
COc1cccc(NC(=O)C(CCSC)NC(=O)C2CCC(C)CC2)c1 (centres undefined) | . | 0 | 8 | -2 | -15
Cc1cc(-c2nn(-c3ccccc3F)cc2CN2CCN(c3ccccn3)CC2)c(C)s1 | -79* | 1 | 1 | -19 | 2
CN(Cc1ccccc1)CC1CCCN(CCc2ccccc2F)C1 (centres undefined) | -24 | -6 | 3 | -16 | -1
CCCC(=O)n1nc(-c2cccnc2)nc1NCc1ccccc1 | 33 | -4 | 1 | -1 | -42*!
COc1ccc(C2CC(=O)Oc3c(C(CCN4CCCCC4)c4ccc(N(C)C)cc4)c(OC)cc(OC)c32)cc1 (centres undefined) | -58* | -8 | 7 | -3 | -25
Cc1ccc(-c2cc(C(=O)N(Cc3ccccc3)Cc3ccco3)no2)cc1F | . | -4 | 1 | -5 | 0
CC(=O)Nc1ccc(S(=O)(=O)NCc2ccc(C(=O)NCc3ccc(Cl)cc3)cc2)cc1 | -19 | 7 | -1 | -9 | -3
Cc1ccccc1NC(=O)CCC(=O)N1CCSc2ccccc21 | . | -4 | 2 | -24 | -5
Cc1ccc(/C=C/C(=O)N2CCC(Cc3ccccc3)CC2)cc1 | -21 | -9 | 10 | 3 | -33*
COc1ccc(C[C@H]2CN3C(=NC[C@@H]3Cc3ccccc3)N2CCNC(=O)CCC2CCCCC2)cc1 | -62* | 2 | 3 | -32 | -16
O=C(NCCc1ccccc1)c1nc(-c2cccs2)no1 | -9 | -2 | 1 | -2 | -36*
CN(C)CCOC(c1ccccc1)c1ccccc1 | -52*! | -1 | 6 | -71 | -28
